High-throughput results as filed in PubChem BioAssay.
Rows were chosen to be rich in hits. Some 1% of all compounds tested hit in one or more screens of this group.
FPRL1 binder: binds the human formylpeptide receptor-like-1 FPRL1; P25090; hit rate 0.3% among 24,000; AID 441; FPRL1-expressing cells, fluorescent ligand binding inhibition, flow cytometry; inhibition, % (test concentration not listed);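 note: 0% = buffer alone and 100% = receptor blocker peptide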
FPR ligand: human FPR ligand, with FPRL1 counter-screen. inhibition, % (test concentration not listed). FPR-expressing cells, fluorescent ligand binding, flow cytometry. AID 440. P21462. hit rate 0.74% among 24,000;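 note: 0% = buffer wells and 100% = receptor blocker peptide wells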
Target sequence (P21462 whole entry, looked up): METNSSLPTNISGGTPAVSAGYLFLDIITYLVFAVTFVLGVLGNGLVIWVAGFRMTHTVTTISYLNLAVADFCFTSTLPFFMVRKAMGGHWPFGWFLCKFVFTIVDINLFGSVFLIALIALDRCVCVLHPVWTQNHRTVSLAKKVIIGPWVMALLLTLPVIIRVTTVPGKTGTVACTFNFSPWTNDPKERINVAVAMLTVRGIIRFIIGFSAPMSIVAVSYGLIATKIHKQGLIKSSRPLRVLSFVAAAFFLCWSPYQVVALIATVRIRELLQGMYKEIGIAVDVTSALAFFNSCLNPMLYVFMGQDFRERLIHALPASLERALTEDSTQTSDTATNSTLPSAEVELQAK
* = called active by the depositor. Cut-off read from the data, not from the text of the source: active = inhibition above about 30%; inconclusive = no clear call, values can overlap the other calls; inactive = below that.

SMILES | FPRL1 binder | FPR ligand
CC(C)NS(=O)(=O)c1cccc2nsnc12 | -4 | 3
COc1ccc(-c2cc(C(F)(F)F)nc(N3CCN(C)CC3)n2)cc1OC | 0 | -11
CC1(C)Cc2noc(N)c2C(C)(C)N1O | -2 | 4
Cc1cccc(-c2c3c(=O)n(C)c(=O)n(C)c3cn2-c2ccc(O)cc2)c1 | -1 | -4
CCOc1cccc(C2C(C(=O)c3ccco3)=C(O)C(=O)N2Cc2ccncc2)c1 (centres undefined) | -4 | 13
Cc1cc2c(cc(C(=O)NCCCN3CCOCC3)n2Cc2ccc(Cl)cc2)o1 | 4 | 2
Cc1nn(-c2ccccc2)c2c1C(c1c(C)[nH]c(C#N)c1C)C(C#N)=C(N)O2 (centres undefined) | -11 | 3
Cc1[nH]n2c(=O)c3c(nc2c1-c1ccccc1)CCC3 | -3 | 40*
O=C(c1csc2c1CCCCC2)N1CCN(c2ncccn2)CC1 | -2 | 5
CC(=O)NCCn1c(SCc2cc(=O)n3cc(Cl)ccc3n2)nc2ccccc2c1=O | -1 | -1
COc1cc(C2C(C(=O)c3ccc(C)o3)=C(O)C(=O)N2c2cc(C)on2)cc(Br)c1O (centres undefined) | 2 | 28
O=c1c2c(nc3c(-c4ccccc4)c[nH]n13)CCCC2 | 1 | 6
O=C(Nc1ccncc1)C1CCCN(S(=O)(=O)c2cccc3cccnc23)C1 (centres undefined) | -2 | -4
CCN1C(=O)c2cccc3c(NC(=O)c4ccc(S(=O)(=O)N(C)C)cc4)ccc1c23 | -4 | -4
COc1cccc(-c2cc(C(F)(F)F)nc(N3CCCCC3)n2)c1 | 12 | -8
Cc1ccc(C)c(-n2c(Cc3cc(=O)[nH]c(=O)[nH]3)nnc2SCC(=O)NCC2CCCO2)c1 (centres undefined) | -3 | -5
CCN(C(=O)c1coc(=O)c2ccccc12)c1cc(OC)ccc1OC | -1 | 0
O=S(=O)(c1cccc2nsnc12)N1CCc2ccccc21 | 6 | -1
O=C(C1=C(O)C(=O)N(c2ncccn2)C1c1ccc(Cl)c(Cl)c1)c1ccco1 (centres undefined) | 29 | 45*
CCOC(=O)c1ccc(NC(=O)NC(C)C2CCCO2)cc1 (centres undefined) | 3 | 1
COc1ccc(OC)c(C2C(C(=O)c3cc4ccccc4o3)=C(O)C(=O)N2c2cc(C)on2)c1 (centres undefined) | -2 | 33*
Cc1ccc(CNC(=O)CCS(=O)(=O)c2cccc3nonc23)cc1 | -4 | 0
Cc1[nH]n2c(=O)cc(C(C)(C)C)nc2c1-c1ccccc1 | 2 | 4
COc1ccc(C(=O)N2CCN(C3CCCCC3)CC2)c(OC)c1 | 0 | 2
Cc1[nH]n2c(=O)c(C#N)c(-c3ccccc3)nc2c1-c1ccccc1 | -8 | 90*
SMILES | FPRL1 binder | FPR ligand
COc1ccc(C2/C(=C(/O)c3ccc4c(c3)CC(C)O4)C(=O)C(=O)N2CCN2CCOCC2)cc1 (centres undefined) | 0 | 2
Cc1[nH]n2c(=O)c3c(nc2c1-c1ccc(Cl)cc1)CCC3 | 0 | 51*
COc1ccc(NC(=O)CC2C(=O)N(c3cccc(OC)c3)C(=O)N2C2CCCCC2)cc1 (centres undefined) | 11 | 11
OCc1nc2ccccc2n1CCCOc1ccccc1 | 12 | 2
COc1ccc(-c2cc(C(F)(F)F)nc(N3CCCCC3)n2)cc1OC | 33* | 10
COc1ccc(-c2cc(C(F)(F)F)nc(N3CCN(c4ccccc4)CC3)n2)cc1OC | 16 | 68*
CCOc1ccc(/C(O)=C2/C(=O)C(=O)N(CC3CCCO3)C2c2ccco2)cc1 (centres undefined) | 26 | 48*
COc1ccc(C2C(C(=O)c3ccc(C)o3)=C(O)C(=O)N2c2cc(C)on2)cc1OC (centres undefined) | -4 | -8
CCOC(=O)c1ccc(NC(=O)Nc2ccc3c4c(cccc24)C(=O)N3CC)cc1 | 48* | -18
COc1ccc(-c2nc(-c3ccc(Br)o3)no2)cc1OC | 31* | 17
COc1cccc(CNC(=O)Cn2cc3c(n2)CCCC3)c1 | 30 | 40*
COc1ccc(OC)c(C(=O)c2nc3c(n2O)CCCCC3)c1 | 52* | 54*
S=c1[nH]nc(C23CC4CC(CC(C4)C2)C3)n1Cc1ccco1 | -1 | 6
CCOc1ccc(-n2c(SC(C)C)nc3c(c2=O)SCC3)cc1 | 7 | 14
O=C(Cn1cc2c(n1)CCCC2)NCc1cccc(Cl)c1 | 1 | 3
Nc1cc(C(=O)O)ccc1Nc1ccccc1 | 0 | -2
CN(C)c1nc(N(C)C)nc(N(C)C)n1 | 0 | 52*
CCCc1cc(=O)n2[nH]c(C)cc2n1 | 2 | 6
CS(=O)(=O)N1Cc2ccccc2CC1C(=O)Nc1ccccc1C(N)=O (centres undefined) | -4 | -3
Cc1cc(N2C(=O)C(O)=C(C(=O)c3ccco3)C2c2cccnc2)no1 (centres undefined) | 30* | 30
Cn1c(C(=O)NC2CCCC2)cc2c(=O)n(C)c3ccccc3c21 | -3 | 3
C=CCN1C(=O)C2(/C(=C(\O)c3ccc4c(c3)OCCO4)C(=O)C(=O)N2CCCOC)c2ccccc21 (centres undefined) | 2 | 32*
CCCCC1C(=O)N(c2ccccc2)N(c2ccccc2)C1=O | 0 | 50*
CCN(CCCc1ccccc1)CCCc1ccccc1 | 1 | 54*
CCOC(=O)N1CCC(NC(=O)c2cc(C(=O)Nc3cccc(OC)c3)ccc2CO)CC1 | 3 | 6
SMILES | FPRL1 binder | FPR ligand
COc1ccccc1-c1c(C)oc2c(CN3CCN(CCO)CC3)c(O)ccc2c1=O | 1 | -7
CC1CCCCN1S(=O)(=O)c1ccc(C(=O)Nc2nnc(-c3ccccc3Cl)o2)cc1 (centres undefined) | 1 | 4
O=C(Cc1ccc(-n2cccc2)cc1)N1CCc2ccccc21 | 3 | -1
CC(C)(C)NC(=O)C1CCCN(S(=O)(=O)c2cccc3cccnc23)C1 (centres undefined) | 27 | 35*
OCc1nc2ccccc2n1CC(O)Cn1ccc2ccccc21 (centres undefined) | 51* | 37*
CNc1nn(-c2cccc(Cl)c2)nc1N | 90* | -9
Cc1ccc(C)c(/C(O)=C2\C(=O)C(=O)N(CCCn3ccnc3)C2c2ccncc2)c1 (centres undefined) | 25 | 37*
O=C(C1=C(O)C(=O)N(c2ncccn2)C1c1cccc(Cl)c1)c1ccco1 (centres undefined) | -11 | 17
COc1ccc(CCN2C(=O)C(O)=C(C(=O)c3ccco3)C2c2cccs2)cc1OC (centres undefined) | 31* | 82*
CN(C)CCCOC(=O)CCc1ccccc1 | 1 | -4
COCC(C)NC(=O)NC1(C(F)(F)F)Oc2ccc(Cl)cc2O1 (centres undefined) | 2 | 6
